This is an account of results in PubChem BioAssay AID485346 (Sanford-Burnham Center for Chemical Genomics, 2010).

As usually defined, the inhibition is the change of the read-out against control, counted positive when it falls.

The whole screen tested about 330,000 compounds, of which about 10,000 (3%) were called active. The list comes from a sample in which actives are over-represented; it also holds similar structures and randomly drawn compounds. Unmarked numbers belong to inactive results.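 How the source made its calls: active means inhibition of at least 50% at 8 µM in the primary screen; inactive means the rest.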

For the test, the target named is Protein Mdm4 (Homo sapiens) + E3 ubiquitin-protein ligase Mdm2 (Homo sapiens) (UniProt O15151+Q00987). In words: disruptors of Mdm2/MdmX RING complex – cell-based, luminescence, split luciferase, SaOS-2, uHTS, primary screen (AID 485346). The following applies: SaOS-2 split-luciferase Mdm2/MdmX complementation, at 8 µM, stronger effect = higher value.
Chain of Protein Mdm4 (Homo sapiens) + E3 ubiquitin-protein ligase Mdm2 (Homo sapiens) (O15151 whole entry, looked up): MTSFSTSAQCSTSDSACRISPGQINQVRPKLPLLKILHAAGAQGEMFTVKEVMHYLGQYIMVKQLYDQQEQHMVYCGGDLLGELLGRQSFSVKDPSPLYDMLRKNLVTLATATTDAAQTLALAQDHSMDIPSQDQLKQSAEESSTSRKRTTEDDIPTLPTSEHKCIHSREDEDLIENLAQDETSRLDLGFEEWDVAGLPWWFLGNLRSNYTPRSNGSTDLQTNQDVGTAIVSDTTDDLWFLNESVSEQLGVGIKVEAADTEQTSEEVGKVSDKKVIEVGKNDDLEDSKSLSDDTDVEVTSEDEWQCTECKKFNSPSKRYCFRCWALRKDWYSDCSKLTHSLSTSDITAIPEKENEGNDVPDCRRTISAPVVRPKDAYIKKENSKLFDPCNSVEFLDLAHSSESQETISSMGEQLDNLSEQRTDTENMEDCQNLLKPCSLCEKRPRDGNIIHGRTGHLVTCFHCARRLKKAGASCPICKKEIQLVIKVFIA
Chain of Protein Mdm4 (Homo sapiens) + E3 ubiquitin-protein ligase Mdm2 (Homo sapiens) (Q00987 whole entry, looked up): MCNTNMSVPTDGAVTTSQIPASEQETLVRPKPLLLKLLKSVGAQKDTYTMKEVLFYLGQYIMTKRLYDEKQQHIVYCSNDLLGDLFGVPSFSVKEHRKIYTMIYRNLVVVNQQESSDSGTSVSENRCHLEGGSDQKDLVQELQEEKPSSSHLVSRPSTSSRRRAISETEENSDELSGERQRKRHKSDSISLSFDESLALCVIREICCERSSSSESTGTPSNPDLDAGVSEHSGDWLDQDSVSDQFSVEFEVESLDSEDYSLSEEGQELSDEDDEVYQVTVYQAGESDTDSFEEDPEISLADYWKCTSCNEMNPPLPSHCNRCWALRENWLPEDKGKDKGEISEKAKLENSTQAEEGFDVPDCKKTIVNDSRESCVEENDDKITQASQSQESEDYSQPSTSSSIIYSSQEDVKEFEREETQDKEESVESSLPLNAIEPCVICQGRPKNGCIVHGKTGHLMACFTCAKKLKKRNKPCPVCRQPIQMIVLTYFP
Regarding `O=C(Nc1ccc(N2C(=O)c3cccc4cccc(c34)C2=O)cc1)c1ccc(N2CCCCC2)c([N+](=O)[O-])c1`, the inhibition was -6.66%.

Take `C=CC[C@H](CC(=O)N(CCO)Cc1ccccc1)C(=O)N[C@@H](COC(=O)[C@@H](CC=C)Cc1ccc(F)cc1)Cc1ccccc1`: the inhibition is 67.8% (active). The figure for `CCOc1ccc(NS(=O)(=O)c2ccc(C(=O)NCC(c3ccccc3OC)N3CCCC3)cc2)cc1` (stereo not drawn) is 38.1%; for `CCn1cc(CN2CCC(C(=O)Nc3cccc(-c4cccc(Cl)c4)c3)CC2)c(C)n1` it is 86.6% (active). The figure for `COc1cc2[nH]c(=S)n(CCN3CCCCC3C)c(=O)c2cc1OC` (stereo not drawn) is 39.9%; for `Cc1ccc(C)c(C(=O)N2CCC(n3nccc3NC(=O)C3CC3)CC2)c1` it is 13.7%; for `COc1ccc(CNS(=O)(=O)c2ccc(-c3cnc(C4CC4)o3)cc2)cc1` it is 15.3%.

With `CN(CC(=O)Nc1c(Cl)cccc1Cl)C(=O)c1ccncc1`, the inhibition was 19.3%. Take `Cc1nc2ccccc2nc1N/N=C/c1ccc(O)cc1O`: the inhibition is 77.6% (active).

In the case of `COc1ccc(C(=O)/C=C/Nc2ccccn2)cc1`, the inhibition is 56.3% (active). The figure for `CC(C)C[C@@H](CO)N1CCN(Cc2ccc(O)cc2)CCC1=O` is -30.6%; for `Cc1cc(C)nc(N2CCC(C(=O)Nc3ccc4c(c3)OCCO4)CC2)n1` it is 15.6%. With `CC1Cc2ccccc2N1S(=O)(=O)c1cccc(C(=O)NCC(c2ccco2)N2CCCC2)c1` (stereo not drawn) the figure was 6.48%; with `COc1ccc(C2=NN(c3nc4ccccc4s3)C(=O)C2)cc1`, 1.88%. Regarding `COc1cc(/C=C/C(=O)OCC(=O)c2ccccc2)cc(OC)c1OC`, the inhibition is 20.5%. The figure for `N#Cc1ccc(Oc2cc(C(F)(F)F)nc(-c3ccccn3)n2)cc1` is 11.2%; for `CCN(CC(=O)Nc1ccccc1C(=O)NC1CC1)Cc1cccs1` it is 30.2%.

Take `COc1cc(C(C(=O)NC2CCCC2)N(Cc2ccccc2)C(=O)c2snc(C(N)=O)c2N)ccc1O` (stereo not drawn): the inhibition was 21.6%. With `COc1cccc(CNC(=O)c2n[nH]c3ccccc23)c1` the figure was -9.68%; with `O=C(O)CCCn1c(=O)c2cccn2c2ccc(F)cc21`, 4.87%. The figure for `C/C(=N\OCC(=O)O)c1ccc(Cl)cc1` is -3.73%; for `CC(C)(C)Cc1nnc(NC(=O)c2cc(-c3ccccc3)nc3ccccc23)s1` it is -22%; for `Cc1cc(C)cc(NC(=O)Cn2cnc3c(nnn3Cc3ccc(F)cc3)c2=O)c1` it is 64.8% (active). The figure for `Cc1ccc(C)c(-n2nnnc2SCC(=O)c2c(N)n(C)c(=O)n(C)c2=O)c1` is 24.7%; for `CCCc1nc2c(c(=O)c3ccccc3n2C)c(=O)n1C1CCCCCC1` it is 76.1% (active); for `COc1cc(NS(=O)(=O)c2ccc(NC(=S)NC(=O)c3ccccc3)cc2)nc(OC)n1` it is 13.4%. Turning to `Cc1ccc(NC(=O)c2ccc(CSc3ncnc4nc[nH]c34)cc2)c(C)c1`, the inhibition is -2.54%. The figure for `COc1ccc(S(=O)(=O)N2CCCCCC2)cc1NC(=O)Cc1ccc(OC)c(OC)c1` is 7.01%; for `CCOC(=O)Nc1ccc2c(c1)N(C(=O)CCCl)c1ccccc1[S@]2=O` it is 84.3% (active); for `CC(=O)NC1CCN(CC(=O)Nc2nccs2)CC1` it is 10.5%. The figure for `COC(=O)c1c(-c2ccc(C)cc2)csc1N` is 16.7%; for `CCCCCCc1ccc(O)cc1O` it is 26.2%. With `CCN1/C(=C\c2ccc3ccccc3[n+]2CC)Sc2cc(C)ccc21` the figure was 77.1% (active); with `O=C1CSc2ccc(S(=O)(=O)NCc3ccccc3)cc2N1`, -3.1%; with `Nc1cccc2c1C(=O)N(Cc1nnc(-c3ccccc3Br)o1)C2=O`, 2.07%. As for `CCOc1ccc(-n2c(O)c(/C=N/c3ccnn3Cc3ccncc3)c3ccccc3c2=O)cc1`, the inhibition was 2.6%. With `Cc1cc(C)c2nc(N3CCC(C(=O)NCCN4CCOCC4)CC3)sc2c1` the figure was 16.2%. With `Nc1ccc2nn(-c3ccc(Cl)cc3)nc2c1` the figure was -91.9%; with `CN(CC1CCCO1)S(=O)(=O)c1ccc(C(=O)Nc2ccc(F)cc2)cc1` (stereo not drawn), 14.6%; with `Oc1cccc(/C=N/Nc2ccc(Cl)nn2)c1O`, 68.6% (active). With `O=C(COC(=O)c1ccccc1)c1ccc2c(c1)OCCO2` the figure was 35.8%; with `CC(Sc1ccccc1F)C(=O)Nc1cccc(S(=O)(=O)N2CCOCC2)c1` (stereo not drawn), 8.39%; with `CC(=O)Oc1c(C(=O)c2nnc(C)o2)c(=O)n(Cc2ccccc2)c2ccccc12`, 53.7% (active).

As to `O=C(c1ccc(Cl)cc1)N1N=C(c2ccccn2)CC1(O)C(F)(F)F` (stereo not drawn), the inhibition is 53% (active). The figure for `Cc1cc([N+](=O)[O-])nn1CC(=O)Nc1ccc(Cc2ccncc2)cc1` is 2.13%. With `CCOC(=O)C(C)N(c1ccccc1Cl)S(C)(=O)=O` (stereo not drawn) the figure was 19%; with `O=C(OC1CCOC1=O)c1ccc(-c2nc3ccccc3s2)s1` (stereo not drawn), -9.1%; with `Cc1ccc(Cn2c(=N)c(S(=O)(=O)c3ccc(C)cc3)cc3c(=O)n4ccccc4nc32)cc1`, 21.6%.

Take `Cc1ccc(-c2csc(NC3OC(=O)c4ccccc43)n2)cc1` (stereo not drawn): the inhibition was 63.6% (active). The figure for `Cc1ccccc1-n1nnc2c(=O)oc3ccccc3c21` is 8.39%; for `CCCc1nc2oc3c(OCC)ncnc3c2c2c1COC(C)(C)C2` it is -1.2%; for `Cc1cc(=O)n2c3c(cccc13)CCC2` it is 0.512%. As for `O=C(CC1CCCCC1)NCc1ccc(F)cc1`, the inhibition is -13.5%. `Cc1nnnn1/C(=C\c1ccccc1)C(=O)OCC(=O)N1CC2(C)CC1CC(C)(C)C2` (stereo not drawn): the inhibition is 57.8% (active). The figure for `O=C(CCNS(=O)(=O)c1ccc(Br)cc1)NCC1CCCO1` (stereo not drawn) is -4.62%; for `O=C(CNC(=O)c1ccccc1Br)NNC(=O)c1cccs1` it is 4.78%; for `N/C(=N\OC(=O)/C=C/c1ccccc1)c1ccc(Br)cc1` it is 13.5%. With `CCCCN(CC)CCCNC(=O)c1ccc(CSc2nc3ccncc3[nH]2)cc1` the figure was 6.18%.
